Assay results taken from PubChem BioAssay AID1345085 (National Center for Advancing Translational Sciences (NCATS), 2018).
Inconclusive results are not listed. Where a call stands in place of a potency, no number is given. Active and inactive are the calls of the source. Calls come from the whole dose curve; as a rule, active = well fitted cell-killing curve with a large enough effect; inconclusive = small, poorly fitted or top-dose-only effect, or effect the other way; inactive = no such curve, though single readings can be large or run the other way.

tested on: SW626; assay: Confirmatory qHTS for gynecologic anti-cancer compounds from libraries of approved drugs and bioactive compounds; conditions: gynecologic cancer cell panel viability, ATPlite luminescence, 48 h; series mostly up to 57.6 µM; note: nearly all actives have a fitted effect of over 55% in size
How it was run: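 ATPlite luminescence read-out of cell viability; IC50 from 11-point 1:3 titrations, 57.5 uM to 0.977 nM, 48 h compound exposure at 37 C, 5% CO2. Cells seeded at 1,000/well 16 h before dosing.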
Potency is the fitted concentration of half-maximal effect.

SMILES	Potency
C[C@]12CC[C@H]3[C@@H](CCC4=CC(=O)CC[C@@H]43)[C@@H]1CC[C@@H]2OC(=O)CCc1ccccc1	inactive
CCOc1ccccc1-n1c(C(C)N2CCN(C(=O)COc3ccc(Cl)cc3)CC2)nc2ccccc2c1=O (configuration not stated)	4850 nM (active)
C=C(C)[C@H]1Cc2c(ccc3c2O[C@@H]2COc4cc(OC)c(OC)cc4[C@@H]2C3=O)O1	inactive
C[C@H]1CCC/C=C/C2C[C@H](O)C[C@H]2[C@H](O)/C=C/C(=O)O1 (some centres not stated)	172 nM (active)
CCN1CCN(C(=O)Cc2ccc(Nc3ncc(F)c(Nc4ccc(C(=O)Nc5ccccc5Cl)cc4)n3)cc2)CC1	inactive
CCNC(=O)C[C@@H]1N=C(c2ccc(Cl)cc2)c2cc(OC)ccc2-n2c(C)nnc21	inactive
O=C(O)Cc1ccccc1	inactive
